BAP1 inh: inhibitors of human BAP1 deubiquitinase; Q92560; recombinant BAP1, Ub-AMC hydrolysis fluorescence kinetic; hits give low values; calls only at 20 µM; 72,000 tested, 0.48% active;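 active = activity remaining at or below 50% of control, provided the compound also passes the data quality filters; inactive = the rest, including low values that fail the filters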
M1 antagonist: antagonists of rat M1 muscarinic receptor; P08482; AID 628; 64,000 tested, 3.4% active; CHO-M1 cells, Fluo-4 calcium, ACh EC80 antagonist mode; hits give low values; B-score at 10 µM;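 active = calcium fluorescence response, raw or row-and-column corrected B-score, differing from the plate sample mean either way at a set confidence level, mostly lower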
Target sequence (P08482 whole entry, looked up): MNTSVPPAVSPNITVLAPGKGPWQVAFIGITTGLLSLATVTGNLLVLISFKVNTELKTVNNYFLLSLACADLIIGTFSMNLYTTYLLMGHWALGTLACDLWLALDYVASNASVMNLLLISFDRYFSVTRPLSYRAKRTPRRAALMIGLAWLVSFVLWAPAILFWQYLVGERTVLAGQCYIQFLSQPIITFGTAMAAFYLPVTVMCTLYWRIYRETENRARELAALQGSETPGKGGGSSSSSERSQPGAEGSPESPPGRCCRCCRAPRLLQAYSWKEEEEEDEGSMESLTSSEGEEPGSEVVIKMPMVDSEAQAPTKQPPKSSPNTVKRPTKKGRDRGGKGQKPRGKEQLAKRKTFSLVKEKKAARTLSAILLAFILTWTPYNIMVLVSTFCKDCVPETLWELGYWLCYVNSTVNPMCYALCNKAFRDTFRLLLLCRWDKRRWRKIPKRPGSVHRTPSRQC
Abs 340nm: compound absorbs light at 340 nm. AID 708. compound absorbance at 340 nm, fold over control. 65,000 tested, under 10 active. fold change at 10 µM;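 active = at 10 µM dose, initial 340 nm absorbance at least 2 fold that of control wells; inactive = change under 2 fold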;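 also: initial absorbance extrapolated from kinetic A340 decline of NADH oxidation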
Autofluor 339: intrinsic fluorescence of library compounds, ex339/em460 – biochemical, MLSMR library, data from DPM-DC assay, artefact control, profiling panel. fluorescence fold increase at 10 µM. 65,000 tested, 5.5% active. compound autofluorescence, ex339/em460 nm, NADH buffer; hits give high values; 1 = no-compound wells, NADH background;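 active = at 10 µM, mean starting fluorescence two-fold or more over control wells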;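 also: signal is the first read of a kinetic run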
M1 ag: activates the M1 muscarinic receptor; CHO-M1 cells, Fluo-4 calcium fluorescence, agonist mode; hits give high values; B-score at 10 µM; 64,000 tested, 3% active;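 active = fluorescence rise, raw or as B-score row- and column-corrected plate score, outside the 99.7% band of its plate's samples, either direction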
WNV protease inh: WNV NS2B-NS3 proteinase inhibition; z-score (concentration not given with the values); P06935; WNV NS2B-NS3 protease, fluorogenic substrate Ex360/Em465; hits give low values; 65,000 tested, 0.18% active; in the data active = z-score below about -3
Each line names hits and unclear results; the compound was inactive in the other large screens. An excerpt weighted towards active compounds, which were near 9.7% of everything screened.

COC(=O)C1=CN(CC2CCCO2)C=C(C(=O)OC)C1c1ccsc1 (stereo not given)	Autofluor 339 2.1 (not shown: BAP1 inh)
COC(=O)c1c(NC(=O)c2c(C)noc2C)sc2c1CCCCCC2	Autofluor 339 3.4 (not shown: BAP1 inh)
CCOc1cc(C(=O)Nc2cccc3c2C(=O)c2ccccc2C3=O)cc(OCC)c1OCC	none (no result: M1 antagonist, Abs 340nm, Autofluor 339, M1 ag, WNV protease inh)
O=C(Nc1ccccc1)N(CCCN1CCOCC1)Cc1cc2cc3c(cc2[nH]c1=O)OCCO3	Autofluor 339 2.5 (not shown: BAP1 inh)
O=C(O)CSc1cccc2cccnc12	Autofluor 339 2.2
c1coc(CNc2nc3ccccc3n2CCN2CCOCC2)c1	none
Brc1ccc2nc(Nc3ccccn3)nc(-c3ccccc3)c2c1	none (no result: M1 antagonist, Abs 340nm, Autofluor 339, M1 ag, WNV protease inh)
COc1ccc(C(c2nnnn2C2CCCCC2)N2CCN(c3ccc(OC)cc3)CC2)cc1 (stereo not given)	none
Cc1sc2ncn(-c3ccc(I)cc3)c(=O)c2c1C	none (no result: M1 antagonist, Abs 340nm, Autofluor 339, M1 ag, WNV protease inh)
CCN1C(=S)SC(=O)C1=C1C=C(C)N(CCO)C(C)=C1	none (no result: BAP1 inh)
Cc1cccn2c(=O)c3cc(C#N)c(=NC(=O)c4ccccc4)n(Cc4ccco4)c3nc12	Autofluor 339 2.3, M1 ag 19 (no result: BAP1 inh)
Nc1c(C(=O)NCc2ccco2)sc2nc(N3CCOCC3)c3c(c12)CCCC3	Autofluor 339 2.4
CCNc1nc(C)cc(COC)c1C#N	Autofluor 339 2.2 (not shown: BAP1 inh)
CCn1nc(C)c(NC(=O)CCCSc2nc(-c3ccco3)cc(C(F)(F)F)n2)c1C	none
Cc1ccc(OCc2nnc(NC(=O)C(c3ccccc3)c3ccccc3)s2)cc1	none (no result: M1 antagonist, Abs 340nm, Autofluor 339, M1 ag, WNV protease inh)
Nc1nonc1C(=O)OCC(=O)c1ccc(Br)cc1	none (no result: M1 antagonist, Abs 340nm, Autofluor 339, M1 ag, WNV protease inh)
Cc1cc2nn(-c3ccccc3)nc2cc1NC(=O)c1ccc(Br)o1	none (no result: M1 antagonist, Abs 340nm, Autofluor 339, M1 ag, WNV protease inh)
N#Cc1nc(-c2ccccc2F)oc1NCc1ccccc1	Autofluor 339 2.1
Cc1cc(C(=O)COc2ccc3ccc(=O)oc3c2)c(C)n1Cc1cccs1	Autofluor 339 2.6 (not shown: BAP1 inh)
COC(=O)c1ccc2ccn(CC(=O)NC(C)C)c2c1	Autofluor 339 2.1
CCc1ccc(C2C(C(=O)OC)=C(C)NC3=C2C(=O)CCC3)cc1 (stereo not given)	none (no result: M1 antagonist, Abs 340nm, Autofluor 339, M1 ag, WNV protease inh)
COc1ccc(O)c(C(=O)c2cc(C#N)c(=O)n(-c3c(C)n(C)n(-c4ccccc4)c3=O)c2)c1	M1 ag 5.8
CCn1nc(NC(=O)c2ccccn2)c2cc3cccc(C)c3nc21	Autofluor 339 3.4 (not shown: BAP1 inh)
CCCCOc1ccc(C(=O)NC)cc1	none
Cc1ccc(S(=O)(=O)NCC(=O)O)cc1	none (no result: M1 antagonist, Abs 340nm, Autofluor 339, M1 ag, WNV protease inh)
NC(=O)c1ccc(-c2ncc(-c3ccccc3)o2)cc1	Autofluor 339 2.1 (no result: M1 antagonist, M1 ag)
Brc1cccc(-c2nnc(-c3ccccc3)o2)c1	none
CC(=O)Nc1ccc(S(=O)(=O)Nc2ccc(C(=O)c3ccccc3)cc2)cc1	none (no result: M1 antagonist, Abs 340nm, Autofluor 339, M1 ag, WNV protease inh)
COc1ccc(-c2c(C(F)(F)F)oc3c(CN4CCN(C)CC4)c(O)ccc3c2=O)cc1	none
COc1ccc(CN2C(=O)C3C(c4ccccc4)OC4(C(=O)c5ccccc5C4=O)C3C2=O)cc1 (stereo not given)	none (no result: M1 antagonist, Abs 340nm, Autofluor 339, M1 ag, WNV protease inh)
COCCCn1c2nc3ccccc3nc2c2c(=O)n(-c3ccccc3OC)cnc21	Autofluor 339 2.4 (not shown: BAP1 inh)
CCc1ccc(NC(=O)COc2ccc(C(C)C)cc2)cc1	none (no result: M1 antagonist, Abs 340nm, Autofluor 339, M1 ag, WNV protease inh)
O=C(Nc1cccc2ccccc12)c1ccc2c(c1)C(=O)N(c1ccc(I)cc1)C2=O	none (no result: M1 antagonist, Abs 340nm, Autofluor 339, M1 ag, WNV protease inh)
CCN(CC)C(=O)C1CCN(Cc2ccc(Br)cc2)CC1	Autofluor 339 2.7
COc1ccc(CNC(=O)c2nn3c(c2Cl)NC(c2ccc(Br)cc2)CC3C(F)(F)F)cc1 (stereo not given)	none (no result: M1 antagonist, Abs 340nm, Autofluor 339, M1 ag, WNV protease inh)
OCCN1CCN(c2ncnc3c2sc2nc(N4CCOCC4)c4c(c23)CCC4)CC1	Autofluor 339 2.15 (no result: BAP1 inh)
CCOC(=O)c1oc2nc(C)c3c(c2c1N)CC(C)(C)OC3	Autofluor 339 3.9
CCOc1ccc(C(=O)Nc2cc(-c3nc4ccccc4[nH]3)ccc2C)cc1Cl	none (no result: M1 antagonist, Abs 340nm, Autofluor 339, M1 ag, WNV protease inh)
COCCn1cc(C(=O)NCCCN2CCC(C)CC2)c2c3ccccc3n(C)c2c1=O	Autofluor 339 2.5
COCCn1cc(C(=O)NCc2cccs2)c2c3ccccc3n(C)c2c1=O	Autofluor 339 3.47
CC(C)c1cc(C(C)C)c(S(=O)NCCCN2CCOCC2)c(C(C)C)c1 (stereo not given)	none (no result: M1 antagonist, Abs 340nm, Autofluor 339, M1 ag, WNV protease inh)
COC(=O)Cc1c(C)c2cc(Cl)c(OC(=O)c3ccco3)cc2oc1=O	Autofluor 339 2.1
COC(=O)c1ccc(Sc2ccc(C)cc2)c(N)c1	Autofluor 339 3.1
COCc1c(C)cc(C)c(/C=N/O)c1C	M1 antagonist 12
COc1ccc(C2NC(=O)NC(C)=C2C(=O)OCCc2ccccc2)cc1OC (stereo not given)	none (no result: M1 antagonist, Abs 340nm, Autofluor 339, M1 ag, WNV protease inh)
Nc1ccc(-c2nc3ccc(N)cc3o2)cc1	Autofluor 339 2.1 (not shown: BAP1 inh)
COC(=O)C1=C(C)Nc2ncnn2C1c1ccc(Cl)cc1 (stereo not given)	none (no result: M1 antagonist, Abs 340nm, Autofluor 339, M1 ag, WNV protease inh)
CCC(C)NC(=O)c1cc2nc(-c3cccs3)cc(C(F)(F)F)n2n1 (stereo not given)	none (no result: M1 antagonist, Abs 340nm, Autofluor 339, M1 ag, WNV protease inh)
CCCCC(=O)Nc1c2c(nn1-c1ccc(C)cc1)CSC2	none (no result: M1 antagonist, Abs 340nm, Autofluor 339, M1 ag, WNV protease inh)
CCCCOc1ccc(-c2nnn(C(C)(C)C(=O)OC)n2)cc1	M1 antagonist 1.5
Oc1ccccc1Cn1c(-c2ccccc2O)nc2ccccc21	Autofluor 339 3.8
COc1cc2cc(C(=O)Nc3ccccc3)c(N)nc2cc1OC	Autofluor 339 2.3 (no result: BAP1 inh)
CC(C)NC(=O)CSc1nncn1-c1ccccc1	none
CCCn1c(C)nc2c(c1=O)c1nc3ccccc3nc1n2CCc1ccccc1	Autofluor 339 3.1 (not shown: BAP1 inh)
CCN(CC)CCCNC(=O)c1cn(CCOC)c(=O)c2c1c1ccccc1n2C	Autofluor 339 4.43 (not shown: BAP1 inh)
CCOC(=O)c1c(NC(=O)c2nn(CC)cc2Br)sc2c1CCCCC2	Autofluor 339 3.6
c1ccc(N2CCN(c3c4c(nc5ncnn35)CCC4)CC2)cc1	none
Cc1cccc(Cn2c(=O)c3c(nc4n3CCN4Cc3ccco3)n(C)c2=O)c1	none
Cc1ccc(-n2nc(C)c3c(-c4cccs4)c(C#N)c(N)nc32)cc1	Autofluor 339 2.4
Cc1ccccc1C(=NS(=O)(=O)c1ccc(Br)cc1)Nc1ccccc1	none (no result: M1 antagonist, Abs 340nm, Autofluor 339, M1 ag, WNV protease inh)
Cc1cc(C)c(NC(=O)CCC(=O)O)c(C)c1	none (no result: M1 antagonist, Abs 340nm, Autofluor 339, M1 ag, WNV protease inh)
Cc1cc(NC(=O)c2cc(-c3ccncc3)nc3c(C)cccc23)no1	Autofluor 339 2.7
CCOC(=O)C1CCN(c2nc3ccccc3nc2C(C#N)C(=O)NCCc2ccccc2)CC1 (stereo not given)	M1 ag 33 (not shown: BAP1 inh)
COC(=O)/C(=C1/Oc2cc3c(cc2S1)OCO3)C(F)(F)F	Autofluor 339 2.2
